We go through 8 compounds from PubChem BioAssay (NCI).

Common to all, as to assay: NCI-60 one-dose screen, 48 h (100 = growth as untreated, 0 = no growth, -100 = all killed)
Common to all, as to details: 10 µM unless noted

For assay [1], the system named is NCI-H23 lung.
Assay [2] has as its system NCI-H226 lung.
Assay [3] relates to NCI-H322M lung.
Assay [4] has as its system HOP-62 NSCLC.
Assay [5] concerns NCI-H460 lung.
Assay [6] deals with HOP-92 NSCLC.
Assay [7] has as its system NCI-H522 lung.
The subject of assay [8] is A549/ATCC NSCLC.
Assay [9] deals with 786-0 renal.
The test system of assay [10] is COLO 205 colon.
Assay [11] concerns DU-145 prostate.
Assay [12] relates to K-562 leukemia.
In assay [13] the test system is MALME-3M melanoma.
The test system of assay [14] is RXF 393 renal.
Assay [15] deals with SF-268 CNS.
In assay [16] the test system is SF-295 CNS.
Assay [17] relates to SF-539 CNS.
In assay [18] the test system is UACC-257 melanoma.
Assay [19] concerns M14 melanoma.
Assay [20] relates to MDA-MB-231 breast.

Compounds without any hit were thinned out: in the full panel of roughly 83,000, 20% have a hit.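 Each cell line was grown in a 96-well plate and treated with one concentration of compound for 48 hours. Values below 10 were considered active.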 Values without a mark were called inactive. Activity calls are given as the source filed them.

`N#CC1=C(N)Oc2c(sc3c(Br)cccc23)C1c1ccc(Br)cc1` (centres undefined): the growth is 20.4% in assay [1]; 57.1% in [2]; 42.3% in assay [3]; 22% in [4]; 6.62% (active) in assay [5]; 34.7% in [6]. The growth is -7.13% (active) in assay [7]; 25.5% in assay [8]; 17.1% in assay [9]; -49.5% (active) in assay [10]; 8.77% (active) in assay [11]; 8.24% (active) in [12]. Also, the growth was 60% in assay [13]; -2.19% (active) in assay [14]; 33.9% in assay [15]; 0.128% (active) in assay [16]; -14.2% (active) in assay [17]; 41.4% in [18]. Besides, in assay [19], the growth was -0.594% (active).
For the compound `Clc1ccc2c(c1)N(CCCN1CCCC1)c1ccccc1S2`, the growth in assay [1] is 62.5%; in assay [2], 88.2%; in assay [3] it was 36.3%; in [4], 56.4%; in assay [5] it was 30%; in [6] it was -4.23% (active). For the same compound, the growth in assay [7] is 71.1%; in assay [8], 58.6%; in [9], 45.1%; in assay [10], -30.8% (active); in assay [11] it was 59.1%; in [12], 0.508% (active). For the same compound, the growth in assay [13] was 7.63% (active); in assay [14], 23.6%; in [15], 30%; in assay [16], 54.6%; in [17], 15.3%; in [18], 85.8%. Further, the growth in [19] is -47% (active).
As for `COC1=C(C)C(=O)c2c(c(CCCl)c3n2CCC3OC(C)=O)C1=O` (centres undefined), the growth in [1] was -12% (active); in assay [2] it was -14.9% (active); in [3], -14.8% (active); in [4], -22.4% (active); in assay [5], -14.3% (active); in assay [6], 56.4%. The growth is -56.9% (active) in assay [7]; 1.27% (active) in assay [8]; -32.4% (active) in assay [9]; -60% (active) in assay [10]; -9.56% (active) in assay [11]; 12.7% in assay [12]. For the same compound, the growth in [13] was -64.3% (active); in [14] it was -54.3% (active); in assay [15], 10.4%; in [16] it was -11.7% (active); in [17] it was -41.7% (active); in assay [18], -50.2% (active). The growth in assay [19] is -46.3% (active).
Consider `COc1ccc(-c2csc(NC(=O)N3CCN(c4cc5c(cc4F)c(=O)c(C(=O)O)cn5C4CC4)CC3)n2)cc1`, for which the growth was -2.88% (active) in [1]; 18.8% in assay [2]; 7.07% (active) in [3]; 20% in assay [4]; 4.13% (active) in assay [5]; -25.6% (active) in assay [6]. Further, the growth is -13.9% (active) in assay [7]; 3.2% (active) in assay [8]; 20.7% in assay [9]; 9.52% (active) in assay [10]; 10.6% in [11]; 11.7% in assay [12]. For the same compound, the growth in assay [13] was -11.4% (active); in assay [14] it was 34.4%; in assay [15], 20%; in [16], -4.61% (active); in assay [17] it was 20.6%; in assay [18], -17.6% (active). The growth in assay [19] is 9.8% (active).
As to `CCCCN(C)N=Nc1ccc(C(N)=O)cc1`, the growth in assay [1] was 102%; in [2], 124%; in [3], 105%; in [4], 122%; in [5], 104%; in [6], 103%. The growth in [7] is 109%; in [8], 97.3%; in assay [9], 106%; in assay [10] it was 110%; in assay [11], 113%; in assay [12], 116%. In addition, the growth in assay [13] is 111%; in [20] it was 106%; in assay [14], 150%; in [15], 108%; in assay [16], 101%; in assay [17], 107%. The growth in [18] was 105%; in [19], 102%.
Regarding `CSc1ccc2c(c1)c(CCN)c(C)n2Cc1ccc(Cl)c(Cl)c1`, the growth is -89.7% (active) in assay [1]; -59.8% (active) in assay [2]; -83% (active) in [3]; -78.2% (active) in [4]; -70.6% (active) in [5]; -91.6% (active) in assay [6]. Further, the growth is -76.5% (active) in assay [7]; -77.9% (active) in [8]; -76.1% (active) in [9]; -75.8% (active) in assay [10]; -89.4% (active) in [11]; -66.1% (active) in assay [12]. Further, the growth in assay [13] is -75.4% (active); in [14] it was -82.5% (active); in assay [15], -71.1% (active); in [16], -90.9% (active); in assay [17] it was -82.8% (active); in [18], -73.3% (active). Moreover, the growth in assay [19] was -85% (active).
In the case of `Cc1ccc(C2CC(c3ccc(Nc4ccnc5cc(Cl)ccc45)cc3)=NN2C=O)cc1` (centres undefined), the growth in assay [1] was 60.3%; in assay [2] it was 85.1%; in assay [3] it was 87.8%; in assay [4], 72.5%; in [5], 69.8%; in assay [6] it was 61.5%. For the same compound, the growth in assay [7] is 50.1%; in [8], 50.2%; in assay [9], 64%; in assay [10], 64.9%; in [11], 68.4%; in assay [12], 16.2%. The growth in assay [13] was 46.5%; in assay [20], 66.2%; in assay [14], 61.7%; in [15], 48.5%; in assay [16], 31.2%; in assay [17] it was 91%. The growth is 79.8% in [18] and 45.8% in assay [19].
Take `O=C(O)c1cn(C2CC2)c2cc(N3CCN(C(=O)Nc4nc(-c5ccccc5)cs4)CC3)c(F)cc2c1=O`: the growth is 9.06% (active) in assay [1]; 46.8% in assay [2]; 31.4% in assay [3]; 26% in assay [4]; 5.5% (active) in assay [5]; -21.5% (active) in [6]. Moreover, the growth is -2.04% (active) in assay [7]; 7.93% (active) in [8]; 22.5% in [9]; 51% in assay [10]; 17.2% in [11]; 17.1% in assay [12]. In addition, the growth in [13] was 23.9%; in [14], 42.7%; in [15] it was 23.3%; in assay [16] it was 10.6%; in [17], 21%; in [18], 9.92% (active). Also, the growth in [19] is 31.6%.
